The values that follow come from ChEMBL document CHEMBL3988442, “University of Dundee, Small-Polar-MMV Screening Library” (2021).

For some of these results: Results with a measured potency or affinity are listed apart.

Common to all, as to design: scale not given: direction of the effect not stated beside the values
For experiment [1], the target named is Protein translocase subunit SecA (Escherichia coli (strain K12)) (UniProt P10408). In words: Assay to Identify E. coli SecA ATPase Inhibitors. It counts as functional. To be noted: 30 µM.
Protein translocase subunit SecA (Escherichia coli (strain K12)), sequence (P10408 whole entry): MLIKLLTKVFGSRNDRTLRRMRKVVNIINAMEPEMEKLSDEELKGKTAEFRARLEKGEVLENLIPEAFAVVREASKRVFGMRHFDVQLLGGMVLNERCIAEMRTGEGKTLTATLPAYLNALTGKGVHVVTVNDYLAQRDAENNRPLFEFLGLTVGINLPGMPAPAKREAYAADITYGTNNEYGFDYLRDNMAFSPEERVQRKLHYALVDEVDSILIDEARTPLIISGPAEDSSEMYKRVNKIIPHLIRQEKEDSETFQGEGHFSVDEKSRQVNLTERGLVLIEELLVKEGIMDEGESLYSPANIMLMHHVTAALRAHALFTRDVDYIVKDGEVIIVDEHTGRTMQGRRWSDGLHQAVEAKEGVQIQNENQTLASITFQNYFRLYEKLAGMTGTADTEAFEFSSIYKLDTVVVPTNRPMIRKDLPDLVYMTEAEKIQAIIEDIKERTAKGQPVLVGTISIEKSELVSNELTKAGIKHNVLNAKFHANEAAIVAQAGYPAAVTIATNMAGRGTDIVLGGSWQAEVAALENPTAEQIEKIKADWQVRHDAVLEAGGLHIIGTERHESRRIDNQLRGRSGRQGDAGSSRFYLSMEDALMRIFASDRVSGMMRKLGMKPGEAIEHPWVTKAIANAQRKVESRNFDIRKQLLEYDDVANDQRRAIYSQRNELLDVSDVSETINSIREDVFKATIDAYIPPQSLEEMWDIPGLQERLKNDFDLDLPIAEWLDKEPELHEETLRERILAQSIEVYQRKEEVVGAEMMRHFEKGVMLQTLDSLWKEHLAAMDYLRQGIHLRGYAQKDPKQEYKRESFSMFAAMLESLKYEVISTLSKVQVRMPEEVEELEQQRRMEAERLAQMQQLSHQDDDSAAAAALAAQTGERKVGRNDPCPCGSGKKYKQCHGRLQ
Experiment [2] has as its target T1, Ubiquitin-activating enzyme e1, putative (Leishmania donovani (strain BPK282A1)) (UniProt E9BSI1).
T1 sequence (whole entry): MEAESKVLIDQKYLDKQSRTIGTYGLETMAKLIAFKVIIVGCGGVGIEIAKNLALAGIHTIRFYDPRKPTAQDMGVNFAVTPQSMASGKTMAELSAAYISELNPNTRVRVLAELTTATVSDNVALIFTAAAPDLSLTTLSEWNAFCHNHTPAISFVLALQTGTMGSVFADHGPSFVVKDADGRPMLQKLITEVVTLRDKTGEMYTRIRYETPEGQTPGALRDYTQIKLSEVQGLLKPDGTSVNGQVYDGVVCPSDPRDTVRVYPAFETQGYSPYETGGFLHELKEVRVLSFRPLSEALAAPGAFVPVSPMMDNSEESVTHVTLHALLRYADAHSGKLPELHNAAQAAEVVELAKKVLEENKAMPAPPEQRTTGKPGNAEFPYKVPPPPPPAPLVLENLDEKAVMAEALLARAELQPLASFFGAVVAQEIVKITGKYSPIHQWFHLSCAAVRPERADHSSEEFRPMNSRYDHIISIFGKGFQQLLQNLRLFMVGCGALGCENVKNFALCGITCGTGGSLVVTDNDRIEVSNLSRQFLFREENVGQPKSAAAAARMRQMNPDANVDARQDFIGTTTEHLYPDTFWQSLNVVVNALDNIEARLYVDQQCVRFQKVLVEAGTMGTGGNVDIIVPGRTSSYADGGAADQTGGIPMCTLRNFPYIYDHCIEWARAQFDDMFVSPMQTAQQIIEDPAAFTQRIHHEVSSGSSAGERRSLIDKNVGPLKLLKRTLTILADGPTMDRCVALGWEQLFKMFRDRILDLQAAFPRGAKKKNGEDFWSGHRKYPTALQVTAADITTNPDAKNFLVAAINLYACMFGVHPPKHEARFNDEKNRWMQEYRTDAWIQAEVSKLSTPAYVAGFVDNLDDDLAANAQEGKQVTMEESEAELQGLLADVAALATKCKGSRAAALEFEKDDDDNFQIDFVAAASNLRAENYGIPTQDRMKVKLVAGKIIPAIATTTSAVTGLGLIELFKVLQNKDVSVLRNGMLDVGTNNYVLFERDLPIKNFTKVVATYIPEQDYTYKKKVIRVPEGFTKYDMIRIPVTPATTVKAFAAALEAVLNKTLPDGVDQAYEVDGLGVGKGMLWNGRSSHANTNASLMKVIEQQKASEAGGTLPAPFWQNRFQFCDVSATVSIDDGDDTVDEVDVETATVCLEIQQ
Briefly: Leishmania donovani Ubiquitin Activating Enzyme (LdE1). Format: functional. To be noted: 30 µM.

Experiment [3] has as its target AMP-activated protein kinase, AMPK (Homo sapiens) (UniProt P54646+O43741+P54619+Q9UGJ0+Q9Y478+Q13131+Q9UGI9). Briefly: AMP-dependent Kinase enzyme assay. An in vitro enzyme assay that detects ADP turnover that is directly proportional to AMPK activity. This uses naive AMPK that is activated during the assay with MK-8722. Format: functional. The note with it: 30 µM.

In experiment [4] the target is Sialic acid-binding Ig-like lectin 9 (Homo sapiens) (UniProt Q9Y336). Briefly: Hs-Siglec9 ALPHAscreen SOP 20170721. To be noted: 10 µM. For orientation: Bead proximity is the source of the signal in Alpha formats.
Sialic acid-binding Ig-like lectin 9 (Homo sapiens), sequence (Q9Y336 whole entry): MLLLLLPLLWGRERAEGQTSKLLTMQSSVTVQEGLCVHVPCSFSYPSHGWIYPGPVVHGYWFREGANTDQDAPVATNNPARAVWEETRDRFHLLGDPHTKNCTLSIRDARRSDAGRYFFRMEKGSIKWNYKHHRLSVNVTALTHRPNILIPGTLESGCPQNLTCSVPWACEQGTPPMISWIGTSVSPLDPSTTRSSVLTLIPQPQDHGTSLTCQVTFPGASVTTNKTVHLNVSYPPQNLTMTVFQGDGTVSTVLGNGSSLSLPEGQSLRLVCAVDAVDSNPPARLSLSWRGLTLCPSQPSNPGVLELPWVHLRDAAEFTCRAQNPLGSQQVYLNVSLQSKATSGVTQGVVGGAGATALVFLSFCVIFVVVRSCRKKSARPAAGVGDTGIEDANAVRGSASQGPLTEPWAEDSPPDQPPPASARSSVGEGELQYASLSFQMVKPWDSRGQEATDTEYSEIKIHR
The test system of the next experiment is Trypanosoma cruzi. In words: Trypanosoma cruzi phosphomannomutase and mannose-1-phosphate guanylyltransferase assay. To be noted: 10 µM. Format: functional.
Experiment [5] addresses T2, Arginase-2, mitochondrial (Homo sapiens) (UniProt P78540).
T2 sequence (whole entry): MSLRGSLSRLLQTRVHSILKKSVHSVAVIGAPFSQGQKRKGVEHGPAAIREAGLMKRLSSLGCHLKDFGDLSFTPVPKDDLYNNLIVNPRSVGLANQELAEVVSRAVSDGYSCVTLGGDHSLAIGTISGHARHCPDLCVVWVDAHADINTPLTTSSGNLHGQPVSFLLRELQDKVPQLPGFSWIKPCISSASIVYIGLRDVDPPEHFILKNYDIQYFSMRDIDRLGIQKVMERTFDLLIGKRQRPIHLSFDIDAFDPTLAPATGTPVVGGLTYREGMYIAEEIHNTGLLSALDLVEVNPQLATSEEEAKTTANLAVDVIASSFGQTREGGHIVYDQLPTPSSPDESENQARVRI
Briefly: in vitro enzyme assay to detect the production of urea directly proportional to the activity of Arginase II. Also: in the data most compounds retested in dose-response had high values. Format: functional. To be noted: 33.3 µM.

For experiment [6], the target named is T3, Proteasome subunit beta (Trypanosoma cruzi) (UniProt O96673).
T3 sequence (whole entry): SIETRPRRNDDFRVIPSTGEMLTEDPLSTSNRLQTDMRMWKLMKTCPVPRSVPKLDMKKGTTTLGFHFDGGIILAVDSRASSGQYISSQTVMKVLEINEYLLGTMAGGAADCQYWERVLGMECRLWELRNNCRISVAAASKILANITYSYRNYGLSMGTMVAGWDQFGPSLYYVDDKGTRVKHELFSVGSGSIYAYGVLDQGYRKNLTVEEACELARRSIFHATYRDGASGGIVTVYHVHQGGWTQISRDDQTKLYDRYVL
Briefly: Trypanosoma cruzi proteasome chymotrypsin-like activity (TcProtChymo) assay. Also: in the data most compounds retested in dose-response had high values. Format: functional. The note with it: 9.37 µM.

A further experiment is filed under the species Homo sapiens. Briefly: To identify inhibition of the IFN signalling (Jak-Stat) pathway via expression of an eGFP reporter gene under the control of an IFN-stimulated response element (ISRE) containing MxA promoter. Format: functional. The note with it: 30 µM.
The target in experiment [7] is T4, Tyrosyl-tRNA synthetase, putative (Trypanosoma cruzi (strain CL Brener)) (UniProt Q4DSP6).
T4 sequence (whole entry): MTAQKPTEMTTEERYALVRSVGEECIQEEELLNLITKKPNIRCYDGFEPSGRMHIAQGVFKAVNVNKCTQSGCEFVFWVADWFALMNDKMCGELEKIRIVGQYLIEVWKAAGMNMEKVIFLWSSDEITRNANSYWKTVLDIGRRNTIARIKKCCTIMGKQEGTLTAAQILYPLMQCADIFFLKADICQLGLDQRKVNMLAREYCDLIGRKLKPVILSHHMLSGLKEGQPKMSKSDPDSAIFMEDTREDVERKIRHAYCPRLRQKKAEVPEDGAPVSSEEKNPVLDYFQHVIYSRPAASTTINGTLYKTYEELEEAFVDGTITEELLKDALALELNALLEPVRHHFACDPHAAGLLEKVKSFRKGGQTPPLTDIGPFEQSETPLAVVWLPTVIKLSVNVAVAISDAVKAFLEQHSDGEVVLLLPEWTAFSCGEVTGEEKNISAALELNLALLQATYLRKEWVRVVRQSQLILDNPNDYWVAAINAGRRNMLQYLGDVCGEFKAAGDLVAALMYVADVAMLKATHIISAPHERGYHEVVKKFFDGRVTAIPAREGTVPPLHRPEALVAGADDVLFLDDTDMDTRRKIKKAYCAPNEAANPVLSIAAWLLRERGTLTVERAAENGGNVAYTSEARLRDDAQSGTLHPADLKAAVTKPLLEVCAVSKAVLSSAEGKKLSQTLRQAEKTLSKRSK
Briefly: Trypanosoma cruzi tyrosyl tRNA synthetase (TcYRS) _High Tyrosine SOP. Also: in the data most compounds retested in dose-response had high values. Format: functional. The note with it: 30 µM.

The target in experiment [8] is T4, Tyrosyl-tRNA synthetase, putative (Trypanosoma cruzi (strain CL Brener)). Briefly: Trypanosoma cruzi tyrosyl tRNA synthetase (TcYRS) SOP. To be noted: 30 µM. It counts as functional.
Experiment [9] concerns the target Chromo domain-containing protein 1 (Saccharomyces cerevisiae (strain ATCC 204508 / S288c) (Baker's yeast)) (UniProt P32657). Briefly: ScCHD-1 Enzyme Inhibition Assay. Also: in the data most compounds retested in dose-response had high values. To be noted: 30 µM. Format: functional.

Chromo domain-containing protein 1 (Saccharomyces cerevisiae (strain ATCC 204508 / S288c) (Baker's yeast)), sequence (P32657 whole entry, the tested form may be a part): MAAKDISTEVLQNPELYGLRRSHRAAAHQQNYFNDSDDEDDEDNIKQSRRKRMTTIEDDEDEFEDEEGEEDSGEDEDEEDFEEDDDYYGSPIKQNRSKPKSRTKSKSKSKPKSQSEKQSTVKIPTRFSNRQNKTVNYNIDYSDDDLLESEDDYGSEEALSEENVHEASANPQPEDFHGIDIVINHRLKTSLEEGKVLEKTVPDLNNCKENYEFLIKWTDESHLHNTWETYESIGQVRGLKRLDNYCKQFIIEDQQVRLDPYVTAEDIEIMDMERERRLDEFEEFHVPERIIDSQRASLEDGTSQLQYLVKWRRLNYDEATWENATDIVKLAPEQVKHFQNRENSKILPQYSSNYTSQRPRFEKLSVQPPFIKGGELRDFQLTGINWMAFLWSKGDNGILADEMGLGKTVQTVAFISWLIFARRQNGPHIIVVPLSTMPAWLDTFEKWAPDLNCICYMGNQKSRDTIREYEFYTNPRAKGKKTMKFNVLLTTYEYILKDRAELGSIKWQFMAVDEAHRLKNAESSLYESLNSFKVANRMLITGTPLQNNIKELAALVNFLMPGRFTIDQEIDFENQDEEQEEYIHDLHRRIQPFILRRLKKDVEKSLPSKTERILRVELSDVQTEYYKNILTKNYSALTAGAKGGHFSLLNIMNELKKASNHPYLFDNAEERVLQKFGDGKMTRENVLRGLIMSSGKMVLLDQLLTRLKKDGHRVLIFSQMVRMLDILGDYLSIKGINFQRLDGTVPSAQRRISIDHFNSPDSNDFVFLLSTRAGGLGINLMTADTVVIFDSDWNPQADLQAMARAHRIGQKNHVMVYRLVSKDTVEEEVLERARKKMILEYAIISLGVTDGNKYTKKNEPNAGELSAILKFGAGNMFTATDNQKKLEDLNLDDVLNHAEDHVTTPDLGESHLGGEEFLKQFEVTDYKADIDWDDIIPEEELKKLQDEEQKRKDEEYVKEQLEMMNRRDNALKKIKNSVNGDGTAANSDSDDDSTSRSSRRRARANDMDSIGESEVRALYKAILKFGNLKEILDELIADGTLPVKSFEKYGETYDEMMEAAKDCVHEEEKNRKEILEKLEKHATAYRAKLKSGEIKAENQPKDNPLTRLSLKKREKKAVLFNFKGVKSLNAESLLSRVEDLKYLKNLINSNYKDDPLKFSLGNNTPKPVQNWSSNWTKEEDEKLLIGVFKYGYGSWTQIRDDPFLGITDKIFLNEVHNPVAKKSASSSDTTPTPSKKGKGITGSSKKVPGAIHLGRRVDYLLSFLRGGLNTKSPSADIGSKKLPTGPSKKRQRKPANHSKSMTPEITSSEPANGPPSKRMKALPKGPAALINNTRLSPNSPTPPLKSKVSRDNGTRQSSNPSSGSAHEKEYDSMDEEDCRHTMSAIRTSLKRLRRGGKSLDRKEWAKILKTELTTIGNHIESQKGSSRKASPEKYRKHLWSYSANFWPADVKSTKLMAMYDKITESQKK

Turning to `CN(C)CCCNC(=O)CNC(=O)N1CCc2c([nH]c3ccccc23)C1`, the Percent Effect was -6.34% in experiment [1]; -1.33% in experiment [2]; 20.1% in [3]; -2.5% in [4]; -2.16% in the experiment with Trypanosoma cruzi; -10.4% in experiment [5]. The Percent Effect is 9.06% in experiment [6]; 13.6% in the experiment listed under Homo sapiens; 1.06% in [7]; -5.13% in experiment [8]; -6.13% in experiment [9].
On to `CC(C)c1cc(NC(=O)CN2CCCC2Cn2cccn2)on1` (stereo unspecified), for which the Percent Effect in experiment [1] is -5.87%; in experiment [2] it was 5.26%; in experiment [3], -3.45%; in experiment [4] it was -1.04%; with Trypanosoma cruzi, -1.59%; in [5], 3.24%. In addition, the Percent Effect in experiment [6] was -0.761%; in the experiment listed under Homo sapiens it was 15.3%; in experiment [7], 7.39%; in [8], 6.17%; in experiment [9], 9.14%.
In the case of `CC(C)(C)c1nc(CN2CCCC2CCc2ccccc2)no1` (stereo unspecified), the Percent Effect is -4.12% in [1]; -2.6% in experiment [2]; 4.97% in experiment [3]; -2.77% in experiment [4]; -6.18% in the experiment on Trypanosoma cruzi; -0.712% in [5]. For the same compound, the Percent Effect is -5.91% in [6]; 27.2% in the experiment listed under Homo sapiens; 0.971% in [7]; -14.6% in [8]; 1.21% in [9].
Take `O=c1nc(SCc2ccncc2)c2c(n1CCO)CCCC2`: the Percent Effect in experiment [1] was -0.843%; in experiment [2], 16.4%; in [3], -2.68%; in experiment [4], 11.4%; in the experiment with Trypanosoma cruzi, 3.92%; in [5], 19.6%. Also, the Percent Effect in experiment [6] is 21.8%; in the experiment filed under Homo sapiens it was 19.8%; in [7], 3.23%; in experiment [8], 7.5%; in experiment [9], -7.55%.
Take `NC(=O)C1CCN(Cn2nc(-c3ccccc3)oc2=O)CC1`: the Percent Effect was -1.26% in [1]; 15.6% in experiment [2]; 6.06% in [3]; 6.43% in experiment [4]; 1.08% in the experiment on Trypanosoma cruzi; -56.5% in experiment [5]. In addition, the Percent Effect in [6] is 20.3%; in the experiment listed under Homo sapiens it was 2.82%; in experiment [7], 4.3%; in experiment [8], 16.1%; in experiment [9], -5.92%.
For `CCC(CNC(=O)Nc1cnn(CC)c1)N1CCCC1` (stereo unspecified), the Percent Effect in experiment [1] is 0.765%; in [2] it was 17.7%; in [3] it was -9.29%; in [4], -3.26%; with Trypanosoma cruzi, -6.33%; in experiment [5], 3.04%. The Percent Effect was 8.27% in [6]; 8.67% in the experiment filed under Homo sapiens; 3.45% in [7]; 16.5% in experiment [8]; -5.82% in experiment [9].
`CCc1nc(NCCCOC)c2c(n1)c(C)nn2C`: the Percent Effect is 0.06% in experiment [1]; 17.3% in experiment [2]; 0.763% in [3]; 2.98% in experiment [4]; 1.18% in the experiment with Trypanosoma cruzi; -0.176% in [5]. The Percent Effect in experiment [6] is 20.1%; in the experiment filed under Homo sapiens, 29.9%; in [7] it was 5.29%; in experiment [8] it was 17.9%; in [9], -11.5%.
`CN(Cc1ncc(C(C)(C)C)o1)C1CCCN(c2cccnn2)C1` (stereo unspecified): the Percent Effect in experiment [1] is -2.8%; in [2] it was 15.2%; in [3] it was -7.54%; in [4], -5.13%; with Trypanosoma cruzi it was 3.49%; in experiment [5], 2.66%. Also, the Percent Effect in experiment [6] was 13.2%; in the experiment filed under Homo sapiens it was 2.64%; in experiment [7], 12.3%; in experiment [8], 16.5%; in experiment [9] it was -3.04%.
As to `Cc1nc(C)n(CC2CCCN(c3ncnc4sccc34)C2)n1` (stereo unspecified), the Percent Effect in [1] was -2.59%; in experiment [2], 13.5%; in experiment [3], -5.88%; in experiment [4], -5.07%; with Trypanosoma cruzi it was -6.32%; in experiment [5] it was 0.401%. Besides, the Percent Effect in experiment [6] was 9.91%; in the experiment listed under Homo sapiens it was 65.9%; in experiment [7], 6.4%; in experiment [8], 16.1%; in experiment [9], -6.06%.
For the compound `CCOc1ccc(CC(CNC(=O)c2occc2C)C(N)=O)cc1` (stereo unspecified), the Percent Effect in [1] is -5.57%; in [2] it was 10.4%; in experiment [3], -18.6%; in experiment [4] it was -5.56%; in the experiment with Trypanosoma cruzi it was -3.23%; in experiment [5], 1.47%. Also, the Percent Effect in experiment [6] is 3.64%; in the experiment listed under Homo sapiens, 9.64%; in [7], 7.62%; in experiment [8], 11.8%; in [9], -12.3%.
Turning to `CC(=O)NCC1CCN(CC2CCOc3ccccc3C2)CC1` (stereo unspecified), the Percent Effect in [1] is -1.44%; in experiment [2], 15.3%; in experiment [3] it was -4.21%; in experiment [4], 14%; with Trypanosoma cruzi it was 1.85%; in [5] it was 9.27%. Besides, the Percent Effect in [6] was 13.2%; in the experiment filed under Homo sapiens it was -5.31%; in experiment [7], 4.21%; in experiment [8] it was 15.4%; in [9] it was -2.81%.
